From PubChem BioAssay (NCI)
About 79,000 compounds went through this panel and 15% of them were active in at least one assay; those are over-represented in the sample as a whole. A number with no mark means an inactive call. Cut-off read from the data, not from the text of the source: active = growth inhibition above about 70%; inactive = the rest.

Assay: NCI Yeast Anticancer Drug Screen. Data for the mlh1 rad18 strain (AID 175)
Conditions: S. cerevisiae mlh1 rad18 strain growth inhibition; at 50.0 µM; hits give high values
Method: Growth inhibition of yeast strains with defined genetic alterations is measured as a screen for potential anti-cancer activity. Selected strains with alterations in DNA damage repair or cell cycle control were exposed to compounds and growth inhibition was measured relative to vehicle treated controls. The strain used in this assay is mlh1 rad18

Row | SMILES | growth inhibition
1 | CCc1nc(N)nc(N)c1-c1ccc(Cl)c(NC(C)=O)c1 | 1.95%
2 | Cc1cc(C(C)(C)C)cc(C)c1[N+](=O)[O-] | 7.25%
3 | COC(=O)C(=O)C(C(=O)C=C(C)C)c1nc2n(c1O)C(=N)N=N2 (stereo not given) | 17.4%
4 | COC(=O)c1ccccc1NC(=O)Nc1cccc(Cl)c1C | 17.4%
5 | CSc1ncc(C#N)c2nc(-c3ccccc3)nn12 | 18.3%
6 | CC(C)CC(=O)NC(Nc1ccc(S(=O)(=O)Nc2ncccn2)cc1)(C(F)(F)F)C(F)(F)F | 6.8%
7 | CCOC(=O)c1[nH]c(C)c(/C(C)=N\NC(N)=O)c1C | 10.5%
8 | Cc1c(Cl)cccc1NC(=O)C(=O)C(C(=O)c1ccccc1-c1ccccc1)C1OC(=O)c2ccccc21 (stereo not given) | -23%
9 | NC(CS(=O)Cc1ccccc1)C(=O)O (stereo not given) | -6.85%
10 | NS(=O)(=O)c1ccccc1 | 15.4%
11 | Cc1cccc(CP(Cc2cccc(C)c2)CC2(Cp3c4ccccc4c4ccccc43)COC2)c1 | 34.5%
12 | CCCNC(=O)N1C(=O)c2ccccc2S1(=O)=O | -22.6%
13 | O=C(NC[N+]12CCO[B-]1(c1ccccc1)OCC2)c1ccccc1O (stereo not given) | 10.5%
14 | O=C(O)CC1CC(=O)OC1(c1ccccc1)c1ccccc1 (stereo not given) | 6.45%
15 | CCOC1(c2ccccc2)NC(=O)NC1(OCC)c1ccccc1 (stereo not given) | -9.6%
16 | CSCC[C@H]1C(=O)N=C(N)N1C(=O)OCc1ccccc1 | 12.8%
17 | COc1cccc(N)c1 | -10.2%
18 | Nc1ccc([N+](=O)[O-])c(F)c1 | 9.15%
19 | COc1ccccc1P(=O)(CCP(=O)(c1ccccc1)c1ccccc1OC)c1ccccc1 (stereo not given) | 9.5%
20 | O=C(O)C1CCCCC1O (stereo not given) | 1.3%

Row | SMILES | growth inhibition
21 | CCSC(SCC)C(Nc1ccc([N+](=O)[O-])cc1[N+](=O)[O-])C(OC(C)=O)C(OC(C)=O)C(COC(C)=O)OC(C)=O (stereo not given) | 12.8%
22 | CCN(CC)CCC1CC/C(=C\c2ccc(OC)cc2)C1=O (stereo not given) | 21.9%
23 | CC(=O)c1cc2cc(Br)ccc2oc1=O | 23.6%
24 | CC1(C)CC(=O)C(CC2=C(N)CC(C)(C)CC2=O)=C(N)C1 | 31.7%
25 | NC(Cc1ccccc1)C(=O)CCl (stereo not given) | 46.5%
26 | OC1[C@H](O)CN(OCc2ccccc2)C[C@@H]1O (stereo not given in full) | -18.4%
27 | CCCCCCCCCCCCCCCC/C(C(=O)OC)=C(/O)C(=O)OCC | -5.75%
28 | CNC1(C(=O)O)CCCCC1 | -2.2%
29 | Cc1ccc([N+](=O)[O-])c(N)n1 | 1.3%
30 | CC1(C#N)C(C#N)(C#N)C1(C#N)C#N | -21.1%
31 | CCc1cc2ccccc2oc1=O | -5.85%
32 | Cc1ccc(NC(=O)Oc2ccc(F)cc2)cc1NC(=O)Oc1ccc(F)cc1 | 33.6%
33 | Nc1nc(N)c(N=Nc2ccc(S(=O)(=O)O)cc2)c(N)n1 | 10.5%
34 | C=C(C)CN(CC(=C)C)C(C)=O | -5.85%
35 | NC(=S)c1ccncc1 | -27.4%
36 | CN(C1CCCCC1)S(=O)(=O)c1ccc(N)cc1 | 24.5%
37 | CC(=O)OCC1C(OC(C)=O)C(OC(C)=O)C(n2cnc3c(N)ncnc32)N1C(C)=O (stereo not given) | 4.35%
38 | Nc1ccc(C(=O)N/N=C/C=C/c2ccccc2)cc1 | 8.05%
39 | OCC(O)C(O)C(O)c1nn(-c2ccccc2)c2nc3ccc(Cl)cc3nc12 (stereo not given) | 5.3%
40 | COc1ccc(/C(Cl)=C/c2cc(OC)ccc2OC)cc1 | -9.05%
